Screening data: PubChem, The Scripps Research Institute Molecular Screening Center
The full list was thinned out, with hits kept by preference.
SF-1 inh = inhibitors of human nuclear receptor SF-1; AID 525; 0.55% of 65,000 active; Q13285; inhibition, % at 10 µM; CHO-K1 Gal4-SF-1 LBD luciferase reporter;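 active means inhibition above the mean inhibition of all tested compounds plus 3 SD, cut at about 48% in these data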;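 further: 0% = SF-1 transfected cells with DMSO and 100% = mock-transfected cells lacking SF-1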
Target sequence (Q13285 whole entry, looked up, the tested form may be a part): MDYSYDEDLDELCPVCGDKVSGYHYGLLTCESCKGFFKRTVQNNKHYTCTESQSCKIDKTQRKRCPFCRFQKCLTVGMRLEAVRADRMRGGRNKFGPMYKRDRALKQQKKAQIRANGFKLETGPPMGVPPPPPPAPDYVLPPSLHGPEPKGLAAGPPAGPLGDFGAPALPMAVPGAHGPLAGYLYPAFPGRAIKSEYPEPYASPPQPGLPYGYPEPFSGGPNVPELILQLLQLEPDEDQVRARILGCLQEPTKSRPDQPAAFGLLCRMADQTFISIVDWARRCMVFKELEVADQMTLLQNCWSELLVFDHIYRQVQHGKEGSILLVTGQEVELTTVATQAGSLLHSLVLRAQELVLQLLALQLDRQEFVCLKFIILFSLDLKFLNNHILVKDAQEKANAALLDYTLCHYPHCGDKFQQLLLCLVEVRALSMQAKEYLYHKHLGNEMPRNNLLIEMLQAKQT
An asterisk follows results filed as active.

SMILES	SF-1 inh
COc1ccc(-c2noc(-c3ccco3)n2)cc1OC	-50
CC(C)(C)n1ncc2c(=O)n(CC(=O)NCc3ccccc3)cnc21	-78
CCc1nn(CC(=O)O)c(=O)c2ccccc12	-18
Cc1cccc(NC(=O)CSc2nnc(-c3cc(C)n(-c4ccccc4)c3C)o2)c1C	73*
CCOC(=O)CCNC(=O)Nc1ccc2nc(C)n(Cc3cccc(Cl)c3)c(=O)c2c1	6
O=c1[nH]c2ccccc2nc1-c1cccs1	-54
CCOc1ccc(S(=O)(=O)N(CC(=O)O)c2ccc(C)cc2)cc1	-17
O=C(O)c1cccc(OCc2ccccc2Cl)c1	-80
Fc1ccc(-c2nnc(-c3ccc(Cl)cc3Cl)o2)cc1	24
Cc1ccc2[nH]c3c(N4CCN(Cc5ccc6c(c5)OCO6)CC4)ncnc3c2c1	73*
NC(=O)C1CCC(NC(=O)OCc2ccccc2)CC1 (configuration not stated)	-6
CCc1sc(C(=O)N2CCN(S(C)(=O)=O)CC2)cc1Br	5
COc1ccccc1N(Cc1cc2cccc(C)c2[nH]c1=O)C(=O)C(C)C	2
CCN(C(=O)c1ccc(C(C)(C)C)cc1)c1nnc(Cn2nnc3ccccc32)s1	69*
CC(C(=O)NC1CCCC1)N(C(=O)c1snc(C(N)=O)c1N)c1ccc2c(c1)OCCO2 (configuration not stated)	-7
ClC(Br)=C(n1cnc2ccccc21)n1cnc2ccccc21	10
O=C(NCCCn1ccnc1)c1cc(-c2cccs2)on1	-67
O=C(NCCOc1ccccc1)c1ccc2c(c1)OCO2	59*
O=C1CC(NCCN2CCOCC2)C(=O)N1Cc1ccc(N2CCCC2=O)cc1 (configuration not stated)	-4
Cc1ccc(NC(=O)NC2CCCCC2)cc1Cl	-74
CCOC(=O)N1CCN(CC(=O)Nc2cc(OCC)ccc2OCC)CC1	2
COc1ccc(C2CC(C(F)(F)F)n3nc(C(=O)NCc4cn(C)nc4C)c(Cl)c3N2)cc1 (configuration not stated)	20
O=C(C1CCCN(S(=O)(=O)c2ccccc2)C1)N1CCCc2ccccc21 (configuration not stated)	5
COCCNc1nc2c(c(=O)n(C)c(=O)n2C)n1Cc1cccc(C)c1	-2
Cn1c(=O)c2c(nc(NC(Cc3ccccc3)C(=O)O)n2Cc2ccccc2)n(C)c1=O (configuration not stated)	9
SMILES	SF-1 inh
CC1Cc2ccccc2N1C(=O)CCNS(=O)(=O)c1cccc2nsnc12 (configuration not stated)	7
CCOC(=O)c1cnn(-c2nc(SC)nc3sc4c(c23)CCC4)c1N	-3
CCn1ccnc1C(O)c1cccc(OC)c1OC (configuration not stated)	-8
Cc1ccc(-c2nc(CS(=O)CC(=O)NCc3ccccn3)c(C)o2)cc1 (configuration not stated)	-1
Cc1cccc(N2CCN(C(=O)CSCc3c(C)noc3C)CC2)c1C	50*
Cc1c(CCC#N)c(N2CCN(C3CCCCC3)CC2)n2c(nc3ccccc32)c1C#N	-1
O=c1cc(NCC2CCCO2)[nH]c(=O)n1-c1ccc(Cl)cc1 (configuration not stated)	-8
CC(=O)c1ccc(N2CCN(C(=O)c3cc4c(=O)n(C)c5ccccc5c4n3C)CC2)cc1	48
Cc1ccc(NC(=O)C2CCCN(c3ncccn3)C2)cc1F (configuration not stated)	-67
CC(C)OC(=O)CSc1nnnn1-c1ccc2c(c1)OCCO2	-69
O=c1cc(N2CCN(c3ccccc3)CC2)[nH]c(=O)n1C1CCCCC1	52*
COc1cc(C2C(C#N)=C(N)Oc3cc(N)ccc32)cc(OC)c1OC (configuration not stated)	63*
CCOc1ccccc1-c1nc(-c2ccc(C)nc2OC)no1	-58
Cc1ccc2c(c1)c1ncnc(N3CCC4(CC3)OCCO4)c1n2C	-67
O=C(Nc1sc2c(c1C(=O)O)CCCCC2)c1ccco1	-57
COc1ccc(OC)c(C(=O)CSc2nc3c(c(=O)n(C)c(=O)n3C)n2C(C)C)c1	9
Cc1onc(-c2ccccc2)c1C(=O)Nc1c(C)n(C)n(-c2ccccc2)c1=O	-5
COc1ccc(-c2noc(CCC(=O)NCCN3CCN(c4ccccc4F)CC3)n2)cc1	5
COC(=O)/C(=C1/Oc2cc(C)oc(=O)c2S1)C(F)(F)F	96*
Oc1c(/C=N/c2ncn[nH]2)ccc2ccccc12	7
COc1ccc(NC(=O)C2CCN(c3nc(C)nc4c3CCC4)CC2)cc1	-11
CCCCn1c2c(c(=O)n(C)c1=O)C(c1ccc(OC)cc1)N1CCCCCC1=N2 (configuration not stated)	49*
Cn1c(-c2ccc(Br)o2)nc2ccccc21	-76
CC1(C)CC(=O)C(CC2=C(O)CC(C)(C)CC2=O)=C(O)C1	-3
CCOC(=O)C1CCN(c2cc(=O)n(C3CCCCC3)c(=O)[nH]2)CC1	-12
CCn1c(-c2ccc(N(C)C)cc2)nc2ccccc21	-20
CCOC(=O)c1c(C)[nH]c(C(=O)C(C)OC(=O)c2cccc(OCc3c(C)noc3C)c2)c1C (configuration not stated)	81*
